Several values for one entry are separate records, joined by “and”; a condition that tells them apart may be missing. Identical values can stand only once. The source holds several records for some structures; these can differ, active in one and inactive in another. Activity calls are given as the source filed them. How the source made its calls: active means hit-call score of the fitted dose curve at least 0.9, where 1 is the maximum; inactive means score below 0.9.

Read-out in assay [1]: Human Leukocyte Antigen - DR isotype (HLADR), HLA-DRA (gene 3122)
The assay is described as follows: BSK_CASM3C_HLADR: BioMAP Diversity Plus: CASM3C Assay for Human Leukocyte Antigen - DR isotype (HLADR) Biomarker Activity (AID 2283043).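 Further: cell-surface HLA-DR protein level quantified by ELISA.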 Particulars: primary human coronary artery smooth muscle cells; actives raise or lower the signal.

Read-out in assay [2]: Macrophage colony-stimulating factor (MCSF), CSF1 (gene 1435)
The experiment in a line: BSK_CASM3C_MCSF: BioMAP Diversity Plus: CASM3C Assay for Macrophage colony-stimulating factor (MCSF) Biomarker Activity (AID 2283044).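 Further: M-CSF protein amount quantified by ELISA after 24 h exposure.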 The conditions noted are these: primary human coronary artery smooth muscle cells; actives raise or lower the signal.

Read-out in assay [3]: Low-density lipoprotein receptor (LDLR), LDLR (gene 3949)
The experiment in a line: BSK_CASM3C_LDLR: BioMAP Diversity Plus: CASM3C Assay for Low-density lipoprotein receptor (LDLR) Biomarker Activity (AID 2283045).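 Further: LDLR protein level on the cell surface quantified by ELISA.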 The conditions noted are these: primary human coronary artery smooth muscle cells; actives raise or lower the signal.

Read-out in assay [4]: Monocyte Chemoattractant Protein-1 (MCP1), CCL2 (gene 6347)
The experiment in a line: BSK_CASM3C_MCP1: BioMAP Diversity Plus: CASM3C Assay for Monocyte Chemoattractant Protein-1 (MCP1) Biomarker Activity (AID 2283046).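 Further: MCP-1 level quantified by ELISA 24 h after dosing.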 The conditions noted are these: primary human coronary artery smooth muscle cells; actives raise or lower the signal.

Assay [5] can be described thus: BSK_CASM3C_Proliferation: Cell Proliferation Assessment in the BioMAP Diversity Plus: CASM3C Assay (AID 2283047).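 Further: sulforhodamine B total protein stain as relative cell number at 560 nm; sub-confluent cells exposed 48 h before staining; fitted both ways against DMSO so gain or loss of cell number.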 The conditions noted are these: primary human coronary artery smooth muscle cells.
Read-out in assay [6]: Monokine induced gamma interferon (MIG), CXCL9 (gene 4283)
The assay is described as follows: BSK_CASM3C_MIG: BioMAP Diversity Plus: CASM3C Assay for Monokine induced gamma interferon (MIG) Biomarker Activity (AID 2283048).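 Further: MIG protein level measured by ELISA.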 Particulars: primary human coronary artery smooth muscle cells; actives raise or lower the signal.

Read-out in assay [7]: serum amyloid A (SAA), SAA1 (gene 6288)
The assay is described as follows: BSK_CASM3C_SAA: BioMAP Diversity Plus: CASM3C Assay for serum amyloid A (SAA) Biomarker Activity (AID 2283049).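 Further: SAA protein level quantified by ELISA.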 Particulars: primary human coronary artery smooth muscle cells; actives raise or lower the signal.

A short description of assay [8]: BSK_CASM3C_SRB: Viability Assessment in the BioMAP Diversity Plus: CASM3C Assay (AID 2283050).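 Further: total protein by SRB staining as cytotoxicity measure in parallel cultures; cells exposed to compound for 24 h.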 The conditions noted are these: primary human coronary artery smooth muscle cells.
Read-out in assay [9]: Thrombomodulin, THBD (gene 7056)
The experiment in a line: BSK_CASM3C_Thrombomodulin: BioMAP Diversity Plus: CASM3C Assay for Thrombomodulin Biomarker Activity (AID 2283051).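 Further: thrombomodulin protein level measured by ELISA 24 h after dosing.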 Particulars: primary human coronary artery smooth muscle cells; actives raise or lower the signal.

Read-out in assay [10]: Tissue Factor, F3 (gene 2152)
The assay is described as follows: BSK_CASM3C_TissueFactor: BioMAP Diversity Plus: CASM3C Assay for Tissue Factor Biomarker Activity (AID 2283052).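 Further: cell surface tissue factor protein level read by ELISA.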 The conditions noted are these: primary human coronary artery smooth muscle cells; actives raise or lower the signal.

As for `Cc1cc(C(C)(C)c2ccc(O)c(C)c2)ccc1O`, the AC50 was 17.4 µM (active) in [1]; 15.2 µM (active) in [2]; 15.7 µM (active) in assay [5]; 17 µM (active) in [7]; 14.9 µM (active) in [8]; 3.01 µM (active) in [9]. In assay [10], the AC50 is 8.57 µM (active). In addition, the outcome in assay [3], in [4] and in assay [6] was inactive.
For the compound `CC(C)(C)c1cc([N+](=O)[O-])cc(C(C)(C)C)c1O`, the outcome in assay [1], in assay [2], in assay [3], in assay [4], in [5] and in [6] was inactive. Besides, the result in assay [7], in assay [8], in assay [9] and in [10] was inactive.
With `CN(C)C(=S)S`, the outcome in [1], in [2], in assay [3], in assay [4], in assay [6] and in [7] was inactive. Further, the result in assay [8], in assay [9] and in assay [10] was inactive. Also, in assay [5], the concentration at half-maximal activity (AC50) was 0.791 µM (active).
In the case of `Cc1cccc(OP(=O)(Oc2cccc(C)c2)Oc2cccc(C)c2)c1`, the result in assay [1], in assay [3], in [5], in [6], in [7] and in [8] was inactive. The result in assay [9] and in [10] was inactive. The half-maximal activity concentration (AC50) is 0.139 µM (active) in [2] and 0.075 µM (active) in assay [4].
`COCC(=O)N(c1c(C)cccc1C)[C@H](C)C(=O)OC`: the outcome in assay [1], in [2], in assay [3], in assay [4], in [5] and in assay [6] was inactive. The result in [7], in assay [8], in assay [9] and in assay [10] was inactive.
With `c1ccc2sc(SNC3CCCCC3)nc2c1`, the result in [1], in [2], in assay [3], in assay [4], in [5] and in assay [6] was inactive. Further, the result in [7], in [8], in [9] and in assay [10] was inactive.
Take `CCOP(=S)(OCC)SCS(=O)(=O)C(C)(C)C`: the outcome in assay [1], in assay [2], in assay [3], in [4], in assay [5] and in assay [6] was inactive. The outcome in assay [7], in [8], in [9] and in assay [10] was inactive.
Consider `OCCN(CCO)CCO`, for which the result in assay [1], in assay [2], in [3], in [4], in assay [5] and in assay [6] was inactive. For the same compound, the result in [7], in [8], in assay [9] and in [10] was inactive.
Turning to `CCOP(=O)(OCC)OC(=CCl)c1ccc(Cl)cc1Cl`, the concentration at half-maximal activity (AC50) in [1] is 33.4 µM (active); in assay [2], 31.7 µM (active); in assay [3], 28.3 µM (active); in [4], 28 µM (active); in [5], 28.5 µM (active); in [7], 29.6 µM (active). Further, the figures for the AC50 in assay [8] and in [10] were 29.5 µM (active) and 24.9 µM (active), respectively. Moreover, the outcome in assay [6] and in [9] was inactive.
For the compound `Cc1ccccc1OP(=O)(Oc1ccccc1)Oc1ccccc1`, the outcome in [1], in assay [2], in assay [3], in [4], in [5] and in [6] was inactive. The outcome in [7], in assay [9] and in [10] was inactive. The AC50 in [8] is 8.32 µM (active).
As to `Cc1ccc(OP(=O)(Oc2ccc(C)cc2C)Oc2ccc(C)cc2C)c(C)c1`, the result in assay [1], in assay [3], in assay [4], in assay [5], in [6] and in assay [7] was inactive. For the same compound, the result in [8], in assay [9] and in assay [10] was inactive. For the same compound, the AC50 in [2] was 0.0882 µM (active).
Regarding `Oc1c(Cl)cc(Cl)cc1Cl`, the result in assay [1], in assay [2], in [3], in [4], in assay [5] and in [6] was inactive. Besides, the outcome in assay [7], in assay [8], in [9] and in [10] was inactive.
Consider `CC1(C)[C@H](C(=O)O[C@H](C#N)c2cccc(Oc3ccccc3)c2)[C@@H]1/C=C(\Cl)C(F)(F)F`, for which the outcome in assay [1], in assay [2], in [3], in assay [4], in [5] and in assay [6] was inactive. The outcome in [7], in assay [8] and in assay [10] was inactive. Besides, the AC50 in assay [3] was 3.39 µM (active); in [9] it was 5.06 µM (active) and 7.16 µM (active).
With `Nc1c(Oc2ccccc2)cc(O)c2c1C(=O)c1ccccc1C2=O`, the result in assay [1], in assay [2], in assay [3], in [4], in [5] and in [6] was inactive. For the same compound, the result in assay [7], in assay [8], in [9] and in assay [10] was inactive.
For `CC(C)(COCC1CO1)COCC1CO1` (stereo unspecified), the result in assay [1], in [2], in assay [3], in assay [4], in assay [5] and in [6] was inactive. Besides, the outcome in assay [7], in assay [8], in assay [9] and in [10] was inactive.
In the case of `CCOC(=O)C(SP(=S)(OC)OC)c1ccccc1` (stereo unspecified), the concentration at half-maximal activity (AC50) is 20 µM (active) in assay [1]; 20 µM (active) in assay [2]; 20 µM (active) in assay [5]; 20 µM (active) in [9]; 3.97 µM (active) in assay [10]. For the same compound, the outcome in [3], in [4], in assay [6], in assay [7] and in assay [8] was inactive.

One may read the AC50 as the concentration at which the activity in the assay is half-maximal.

The values above are taken from PubChem BioAssay (EPA / NIEHS).
